According to PubChem BioAssay:
Activity calls are given as the source filed them.

Assays:
[1] = A549 cell viability effects, profiling panel, calcein-AM fluorescence, 48 h, basal (AID 1162); conditions: higher = more signal
[2] = adipocyte viability effects, profiling panel, cell-based, 3T3-L1 adipocytes, calcein-AM fluorescence, 48 h, basal (AID 1163); conditions: 3T3-L1 adipocytes viability, higher = more signal
[3] = HepG2 cell viability effects, profiling panel, calcein-AM fluorescence, 48 h, basal (AID 1164); conditions: higher = more signal
[4] = MM1S cell viability effects, profiling panel, calcein-AM fluorescence, 48 h, basal (AID 1165); conditions: higher = more signal;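 note: viability of MM1S multiple myeloma cells under basal unstimulated conditions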
[5] = basal RPMI8226 viability, no added stimulus, profiling panel, cell-based, calcein-AM fluorescence, 48 h, PK04 Diversity Set (AID 1166); conditions: RPMI8226 myeloma viability, higher = more signal;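 note: cells grown under basal conditions without added stimulus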
[6] = basal HepG2 mitochondrial membrane potential changes, profiling panel, cell-based, JC-1 fluorescence, 24 h, 100 nL compound (AID 1167); conditions: higher = more signal
[7] = basal 3T3-L1 adipocyte mitochondrial potential changes, profiling panel, cell-based, JC-1 fluorescence, 3T3-L1 adipocytes, 24 h, 100 nL compound (AID 1168); conditions: JC-1 mitochondrial fluorescence, higher = more signal, called active from +8 up or from −8 down
[8] = basal RPMI8226 mitochondrial membrane potential changes, profiling panel, cell-based, JC-1 fluorescence, 24 h, 100 nL compound (AID 1169); conditions: RPMI8226 myeloma, JC-1 mitochondrial potential fluorescence, higher = more signal
[9] = basal MM1S mitochondrial membrane potential changes, profiling panel, cell-based, JC-1 fluorescence, 24 h, 100 nL compound (AID 1170); conditions: higher = more signal
[10] = A549 lung cancer cell viability effects, profiling panel, resazurin fluorescence, 24 h, PK04 Diversity Set (AID 1171); conditions: higher = more signal, called active from +8 up or from −8 down
Note: test concentration not given here.

| Compound | z-score [1] | z-score [2] | z-score [3] | z-score [4] | z-score [5] | z-score [6] | z-score [7] | z-score [8] | z-score [9] | z-score [10] |
| --- | --- | --- | --- | --- | --- | --- | --- | --- | --- | --- |
| CCCCC(=C=CC[C@H](O)c1ccccc1OCCO)CCO | -0.341 | -0.358 | 0.285 | -0.0455 | -0.857 | -0.95 | 0.101 (inactive) | -0.193 | -0.434 | 0.356 (inactive) |
| COC(=O)[C@@]1(Cc2ccc(F)cc2)[C@@H]2C(=CC(=O)[C@H]2CC(=O)C(=O)N2CCCC2)CN1C(=O)c1ccccc1 | -1.77 | 1.16 | -1.32 | -2.6 | -4.29 | 3.9 | -0.568 (inactive) | -0.686 | -2.82 | -1.97 (inactive) |
| CC(C)(C)OC(=O)CC[C@@]1(C(N)=O)N=C(c2ccc(OCCCO)cc2)O[C@@H]1c1ccccc1CN=[N+]=[N-] | 0.105 | -0.288 | 0.886 | 0.0855 | 0.116 | -1.08 | -0.216 (inactive) | 0.698 | -0.829 | 0.112 (inactive) |
| CN1C2C=C(c3ccc(CO)cc3)C(C3C(=O)N(C(N)=O)C(=O)C32)C1C1CC1 (stereo not given) | -0.497 | 0.0457 | -0.157 | 0.341 | -0.773 | -0.391 | -0.242 (inactive) | -0.482 | 0.326 | 0.182 (inactive) |
| CC(C)c1ccc(NN2C(C(O)C3CCCCC3)C=CC3C(=O)N(c4ccccc4)C(=O)C32)cc1 (stereo not given) | 0.19 | -1.19 | 1.41 | -0.381 | -0.886 | -1.49 | -0.176 (inactive) | 0.227 | -1.36 | -0.519 (inactive) |
| CC(C)N1C(=O)[C@@]2(Cc3ccccc31)c1ccccc1C(=O)N(Cc1ccccc1)[C@H]2c1ccc(CO)cc1 | -0.128 | 0.0609 | -0.112 | -0.436 | -0.617 | -0.0756 | -0.0814 (inactive) | 0.122 | 0.687 | 0.247 (inactive) |
| COCCCNC(=O)[C@@]1(c2ccc([N+](=O)[O-])cc2)CC(=O)N(C2CCCCC2)[C@@H]1c1ccc(CO)cc1I | 1.22 | 0.944 | 0.857 | -1.41 | -0.0154 | 2.88 | 0.802 (inactive) | 0.496 | 0.106 | 1.38 (inactive) |
| NCCCCCCNC(=O)[C@@H]1C[C@@H]2C(=O)NCC(=O)N2[C@@H]1c1cccc(OCCO)c1 | 0.51 | 0.22 | 1.06 | 0.604 | -0.431 | 1.14 | 0.885 (inactive) | 0.533 | 0.307 | 0.678 (inactive) |
| CN1C(=O)C2C=CC(C(O)c3ccc([N+](=O)[O-])cc3)N(Nc3ccccc3)C2C1=O (stereo not given) | -1.06 | -1.33 | -0.581 | 0.13 | -0.772 | -1.05 | -1.92 (inactive) | -0.199 | -0.522 | -1.36 (inactive) |
| C=CCNC(=O)[C@H]1[C@@H]2C(=O)O[C@@H](c3ccccc3)[C@@H](c3ccccc3)N2[C@@H](c2ccc(O)cc2)[C@]12C(=O)Nc1ccccc12 | 1.94 | 0.816 | 1.51 | -0.0148 | -0.836 | -0.948 | -0.586 (inactive) | 0.105 | 0.24 | 0.552 (inactive) |
| COC(=O)[C@@]1(Cc2ccccc2)[C@H]2c3cc(C(=O)N(C)C)n(Cc4nc5ccccc5[nH]4)c3C[C@H]2CN1C(=O)c1ccccc1 | 0.173 | -0.232 | 0.858 | -0.013 | -0.191 | -0.3 | 0.385 (inactive) | -0.303 | -0.701 | 0.0716 (inactive) |
| C=C(COC)/C(=C/C[C@@H](OC(C)=O)c1cccc(OCCO)c1)c1cnc2ccccc2c1 | 0.37 | 1.35 | -0.705 | -0.588 | -0.461 | 0.902 | -0.0217 (inactive) | 0.0629 | 0.627 | -0.736 (inactive) |
| CC[C@@H](O[Si](C#C[Si](C(C)C)(C(C)C)C(C)C)(C(C)C)C(C)C)c1cn(Cc2cccc(Cl)c2)nn1 | -0.163 | -1.25 | 0.0222 | 0.534 | 0.0929 | 0.0106 | -0.00161 (inactive) | 0.0677 | -1.25 | 0.359 (inactive) |
| [N-]=[N+]=NCc1ccccc1C[C@@]1(C(N)=O)N=C(c2ccc(OCCCO)cc2)O[C@@H]1c1ccccc1N=[N+]=[N-] | -0.908 | -0.278 | -0.705 | -3 | -3.1 | -1.07 | -0.71 (inactive) | -1.08 | -0.62 | -0.583 (inactive) |
| C=C1C(=O)C=C2CN(C(=O)c3ccccc3)[C@@](Cc3ccc(F)cc3)(C(=O)OC)[C@@H]12 | -3.89 | -1.94 | -5.62 | -3.36 | -4.73 | -3.92 | 3.42 (inactive) | -0.764 | -2.82 | -7 (inactive) |
| COC(=O)[C@@]1(Cc2ccc(F)cc2)[C@H]2c3cc(C(=O)N4CCCC4)n(Cc4ccc(C(F)(F)F)nc4)c3C[C@H]2CN1C(=O)c1ccccc1 | -0.29 | 0.585 | -1.06 | -2.08 | -1.37 | 1.69 | -0.439 (inactive) | -0.799 | -0.873 | 0.052 (inactive) |
